Screening data: PubChem, National Center for Advancing Translational Sciences (NCATS)
The list is not random: actives were taken first. Their share in the collection is about 2.2%.
Abeta yeast res = qHTS for compounds that reverse cellular toxicity of Amyloid beta (A-beta) peptide in yeast: Primary Screen; yeast expressing A-beta42, growth rescue, OD600, 48 h; response scale: 0% DMSO, 100% iron-clioquinol control; actives 0.063% (n = 410,000); AID 1347071, 2019; Potency, µM (titrated, usually from 46.1 µM), actives largely listed as activators; also: nearly all actives have a fitted effect of over 55% in size
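Yeast growth medium received pinned compounds, then yeast cells expressing toxic A-beta were added; plates incubated at 30 C for 48 hr. Growth read as absorbance at 600 nm, normalized to DMSO and equimolar FeCl3 plus clioquinol controls.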
aSyn yeast inh = qHTS of alpha-syn Inhibitors; actives 0.14% (n = 370,000); AID 652106, 2013; Yeast expressing alpha-synuclein, growth rescue, BacTiter-Glo, 24 h; Potency, µM (highest dose often 46.1 µM), for the others: at the highest dose growth rescue (activation), most hits filed as activators; also: % of control where 0% means no effect; nearly all actives have a fitted effect of over 65% in size
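Rescue of yeast growth: cells expressing toxic alpha-synuclein, induced in galactose at OD600 0.02, incubated with compound 24 h at 30 C. ATP luminescence quantified growth; inhibitors of toxicity appear as activators.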
TDP43 rescue = qHTS of TDP-43 Inhibitors; TDP-43 expressing yeast growth rescue, BacTiter-Glo, 24 h; Potency, µM (series often up to 46.1 µM), without a hit: top-dose growth rescue (activation), hits mostly activators; actives 1.8% (n = 410,000); also: % of control where 0% means no effect; nearly all actives have a fitted effect of over 50% in size
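Yeast expressing TDP-43 (pregrown in raffinose, seeded at OD600=0.02 in galactose medium) exposed to compounds 24 hr at 30 deg C. Growth read by BacTiter-Glo luminescence; rescue of toxicity appears as increased signal.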
FUS suppressor = qHTS for Suppressors of FUS Proteinopathy: Primary screen using FUS-linked yeast assay; Potency, µM (titrated, usually from 76.6 µM), actives largely listed as activators; actives 0.24% (n = 390,000); S. cerevisiae FUS-expressing, growth rescue, OD600, 24 h;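 also: plate controls were DMSO vehicle for no effect and reference control for full effect; nearly all actives have a fitted effect of over 55% in size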
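Absorbance at 600 nm, taken 24hr after compound addition, measured rescue of FUS-yeast growth at 30C. Induction used 2% galactose with seeding at OD 0.005. Controls: CP55940 from 92uM final, DMSO only.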
Mito fusion act = qHTS Assay for Small Molecule Inhibitors of Mitochondrial Division or Activators of Mitochondrial Fusion; AID 485298, 2010; Potency, µM (highest dose often 46.1 µM), for the others: top-dose growth rescue (activation), most hits filed as activators; actives 0.23% (n = 320,000); S. cerevisiae fusion-defective mutant growth rescue, CellTiterGlo 48 h; also: % of control where 0% means no effect; nearly all actives have a fitted effect of over 45% in size
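Growth-rescue viability read-out: after 48 h at the non-permissive 37C in glycerol/ethanol YPEG, yeast mitochondrial fusion mutants are measured by CellTiterGlo luminescence; compounds (23 nl pinned per well) restoring growth score as division inhibitors or fusion activators.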
Numbers without * were called inactive; [ ] = remark or other dose. Calls follow the shape of the dose curve; as a rule, active = well fitted curve in the direction sought with a large enough effect; inconclusive = small, poorly fitted or top-dose-only effect, or another doubt; inactive = no such curve, though single readings can be large; an effect the other way counts as inactive or inconclusive. Potency is read from the fitted curve at half-maximal effect.

What do the screens show for `CCC(C)S(=O)(=O)c1oc(-c2cccs2)nc1S(=O)(=O)c1ccccc1` (stereo not drawn)?
Abeta yeast res: inactive; TDP43 rescue: 11.2µM*; FUS suppressor: inactive

How did Cn1c(CNc2ccccc2F)nc2ccccc21 do in these assays?
FUS suppressor: inactive

Results for Cc1cc(-c2csc(Nc3ccccn3)n2)ccc1F ?
Abeta yeast res: inconclusive; aSyn yeast inh: -24.5%; TDP43 rescue: 3.98µM*; FUS suppressor: inactive; Mito fusion act: -8.3%

What do the screens show for `Cc1cc(Br)c2c(c1)/C(=C/C(=O)c1cccs1)C(=O)N2`?
Abeta yeast res: inactive; aSyn yeast inh: 9.6%; TDP43 rescue: -20.5%[9.22 µM]; FUS suppressor: inactive; Mito fusion act: -0.4%

What do the screens show for `CC(=O)Nc1ccc(C(=O)OCCCOC(=O)c2ccc(NC(C)=O)cc2)cc1`?
Abeta yeast res: inactive; aSyn yeast inh: 3.5%; TDP43 rescue: 4.4%; FUS suppressor: inactive; Mito fusion act: -0.3%

What do the screens show for `COC1=C(OC)C(=O)C(Sc2ccc3ccccc3c2)=CC1=O`?
Abeta yeast res: inactive; aSyn yeast inh: 14.1µM*; TDP43 rescue: inconclusive

Results for Cc1nc2ccccc2nc1Nc1cccc(Cl)c1 ?
Abeta yeast res: inconclusive; aSyn yeast inh: 12.8%; TDP43 rescue: 12.6µM*; FUS suppressor: inactive; Mito fusion act: 3.7%

What do the screens show for `Cc1ccc(-n2ncc(C(=O)NCc3ccc4c(c3)OCO4)c2C2CCN(C(=O)OC(C)(C)C)CC2)cc1C`?
Abeta yeast res: inactive; TDP43 rescue: 16.2%; FUS suppressor: 25.1µM*

Results for O=C(COC(=O)c1ccc(-c2ccc([N+](=O)[O-])cc2)o1)NC(=O)NC1CCCCC1 ?
Abeta yeast res: inconclusive; aSyn yeast inh: 8.5%; TDP43 rescue: 13.0%; Mito fusion act: 13.0%

How did CCOc1ccc(CNC(=O)CSc2c3c(nc4ccc(Cl)cc24)CCCC3)cc1 do in these assays?
Abeta yeast res: inactive; TDP43 rescue: 20.3%; FUS suppressor: inactive

What do the screens show for `O=C(CCC1CCCCC1)Nc1ccccc1-c1ccccc1`?
Abeta yeast res: inactive; aSyn yeast inh: -10.0%; TDP43 rescue: 14.1µM*; FUS suppressor: inactive; Mito fusion act: 3.2%

Results for O=C1CC(Sc2ccc(Cl)cc2)C(=O)N1c1ccc2c(c1)OCCO2 (stereo not drawn) ?
Abeta yeast res: inactive; aSyn yeast inh: 26.0%; TDP43 rescue: 11.2µM*; FUS suppressor: inactive; Mito fusion act: -3.1%

Results for CCC[C@H]1[C@@H](N(C)Cc2cccs2)CC[C@@]23CCCN2C(=O)CCC[C@@H]13 ?
FUS suppressor: inactive

What do the screens show for `CCOC(=O)c1ccc(-n2c(CCC(=O)O)ccc2-c2ccc(F)cc2)cc1`?
Abeta yeast res: inactive; aSyn yeast inh: 9.3%; TDP43 rescue: 12.6µM*; FUS suppressor: inactive; Mito fusion act: 6.5%

Results for O=c1sc(Nc2ccccc2)nc2ccsc12 ?
Abeta yeast res: inactive; aSyn yeast inh: 14.1%; TDP43 rescue: 17.8µM*; FUS suppressor: inactive; Mito fusion act: 27.4%

How did N#CN=c1snc(-c2ccccc2Cl)n1-c1ccc(F)cc1 do in these assays?
aSyn yeast inh: 7.0%

Results for COc1ccc(-c2oc3ncn4nc(COc5cccc(C)c5C)nc4c3c2-c2ccc(OC)cc2)cc1 ?
Abeta yeast res: inactive; aSyn yeast inh: -3.0%; TDP43 rescue: -5.6%; FUS suppressor: inactive

Results for CC1CCN(c2nc(Cl)nc(Nc3ccc([N+](=O)[O-])cc3)n2)CC1 ?
Abeta yeast res: inactive; aSyn yeast inh: 7.7%; TDP43 rescue: 20µM*; Mito fusion act: inconclusive

Results for Cc1c(C(=O)NCc2cccc([N+](=O)[O-])c2)sc(=O)n1Cc1ccc(F)cc1 ?
Abeta yeast res: inactive; aSyn yeast inh: 9.9%; TDP43 rescue: 0.0%; FUS suppressor: inactive

What do the screens show for `COc1ccc(/C(O)=C/C(=O)C(=O)Nc2c(C)n(C)n(-c3ccccc3)c2=O)cc1`?
Abeta yeast res: inactive; aSyn yeast inh: 0.2%; TDP43 rescue: 0.0%; FUS suppressor: 28.2µM*; Mito fusion act: -4.1%

Results for CCc1nc2ccc(C(=O)N3CCN(c4ccccc4)CC3)cc2nc1CC ?
Abeta yeast res: inactive; aSyn yeast inh: 7.8%; TDP43 rescue: inconclusive; FUS suppressor: inconclusive; Mito fusion act: 1.2%

What do the screens show for `Cc1ccc(-c2onc(C)c2C)cc1S(=O)(=O)Nc1ccc(Cl)cn1`?
Abeta yeast res: inactive; TDP43 rescue: -2.8%; FUS suppressor: inactive

How did CCOC(=O)C1C(=O)C=C(c2ccc(C)cc2)CC1c1ccccc1 (stereo not drawn) do in these assays?
Abeta yeast res: inactive; aSyn yeast inh: 2.3%; TDP43 rescue: 13.1%[9.22 µM]; FUS suppressor: inactive; Mito fusion act: -4.5%

What do the screens show for `COCc1cccc(-c2csc(C(N)c3ccc(F)c(F)c3)n2)c1` (stereo not drawn)?
Abeta yeast res: inactive; aSyn yeast inh: 0.4%; TDP43 rescue: 15.5%; FUS suppressor: inactive

How did CC1(C(=O)N2CCN(c3ccc([N+](=O)[O-])cc3)CC2)CC1(Cl)Cl (stereo not drawn) do in these assays?
Abeta yeast res: inactive; aSyn yeast inh: -3.1%; TDP43 rescue: 11.2µM*; FUS suppressor: inactive; Mito fusion act: 10.5%

How did Cc1noc(-c2ccccc2OCC(=O)Nc2ccccc2[N+](=O)[O-])n1 do in these assays?
Abeta yeast res: inactive; TDP43 rescue: 20µM*; FUS suppressor: inactive

Results for COc1ccc(C2Nc3ccccc3C(=O)N2Cc2ccccc2)cc1COc1ccc(NC(C)=O)cc1 (stereo not drawn) ?
FUS suppressor: 15.8µM*
